This is a sample that favours compounds with a hit; in the whole collection about 7.5% have one here.
ELG1 genotox: genotoxicity induction in ELG1-luciferase HEK293T cells | 1.3% of 330,000 active | Potency, µM (titrated, usually from 46 µM), for inactives: at the top dose activity change, positive = activation, usual class: activators | AID 504466 | HEK293T ELG1-luciferase reporter, luminescence, 16 h; further: % of control where 0% means no effect; nearly all actives have a fitted effect of over 60% in size
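Genotoxicity was scored as increased ELG1-luciferase reporter signal, measured by ONE-Glo luminescence (30 min, room temperature). Compound or vehicle exposure of the HEK293T reporter cells lasted 16 hr at 37°C.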
Rab9 prom act: activators of Rab9 promoter; Huh7 Rab9 promoter-luciferase reporter, luminescence, 24 h; Potency, µM (titrated, usually from 9.22 µM), inactives show at the top dose activation, negative = inhibition, hits mostly activators; 2.8% of 320,000 active; AID 485297; further: % of control where 0% means no effect; nearly all actives have a fitted effect of over 60% in size
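Luminescence from Amplite-detected luciferase (10 minutes, ambient) reports Rab9 promoter activation. Before that, stable Rab9-luciferase Huh7 cells (1500/well, reduced-serum OP-MEM I plus 10% FBS) were exposed to compound for 24 hours at 37C.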
Luc counter: blocks Kinase-Glo luciferase, a counter-screen artifact; Q27757; Kinase-Glo luciferase, ATP luminescence, 8 min; Potency, µM (doses to about 38.3 µM), inactives show at the top dose activity change, negative = inhibition, actives largely listed as inhibitors; 0.28% of 200,000 active; AID 1379; further: on the % scale 0 is the no-effect control and ±100 the full control effect; nearly all actives have a fitted effect of over 60% in size
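Compounds were added to a substrate mix at pH 7.2 (50 mM imidazole, 10 uM ATP, within the enzyme's linear range), followed by Kinase-Glo detection reagent; luminescence was measured after 8 minutes at ambient temperature.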
SMN2 splice enh: enhancers of SMN2 splice variant expression. HEK293 SMN2-luciferase splicing reporter, luminescence, 30-36 h. Potency, µM (highest dose often 46.1 µM), for the others: at the top dose activity change, positive = activation, actives largely listed as activators. 2.8% of 210,000 active. AID 1458; further: % of control where 0% means no effect; nearly all actives have a fitted effect of over 55% in size
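HEK293 cells carry an SMN2 minigene-luciferase reporter in which exon 7 inclusion puts luciferase in frame. Cells were seeded at 2000 cells/well, attached for 10-12 hours, then exposed to compounds for 30-36 hours at 37C before ONE-Glo luminescence.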
NPC1 prom act: activates the NPC1 promoter | Huh7 NPC1 promoter luciferase reporter, 24 h | Potency, µM (series often up to 9.22 µM), for inactives: at the top dose activation, usual class: activators | 2.4% of 320,000 active | AID 485313; further: % of control where 0% means no effect; nearly all actives have a fitted effect of over 60% in size
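Stably transfected Huh7 (NPC1 promoter→luciferase), 1500 cells/well in Opti-MEM + 10% FBS, 2 h settle, then compound 24 h at 37 °C. Luminescence after 10 min with Amplite reagent.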
FLuc counter: inhibits or activates purified firefly luciferase, miR-21 counter-screen; P08659; purified FLuc, Km substrates, luminescence inhibition; Potency, µM (highest dose often 57.5 µM), without a hit: at the highest dose activity change, negative = inhibition, most hits filed as inhibitors; 6.9% of 360,000 active;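 further: plate controls were vehicle for no effect and reference inhibitor for full effect; nearly all actives have a fitted effect of over 55% in size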
Target sequence (P08659 whole entry, looked up): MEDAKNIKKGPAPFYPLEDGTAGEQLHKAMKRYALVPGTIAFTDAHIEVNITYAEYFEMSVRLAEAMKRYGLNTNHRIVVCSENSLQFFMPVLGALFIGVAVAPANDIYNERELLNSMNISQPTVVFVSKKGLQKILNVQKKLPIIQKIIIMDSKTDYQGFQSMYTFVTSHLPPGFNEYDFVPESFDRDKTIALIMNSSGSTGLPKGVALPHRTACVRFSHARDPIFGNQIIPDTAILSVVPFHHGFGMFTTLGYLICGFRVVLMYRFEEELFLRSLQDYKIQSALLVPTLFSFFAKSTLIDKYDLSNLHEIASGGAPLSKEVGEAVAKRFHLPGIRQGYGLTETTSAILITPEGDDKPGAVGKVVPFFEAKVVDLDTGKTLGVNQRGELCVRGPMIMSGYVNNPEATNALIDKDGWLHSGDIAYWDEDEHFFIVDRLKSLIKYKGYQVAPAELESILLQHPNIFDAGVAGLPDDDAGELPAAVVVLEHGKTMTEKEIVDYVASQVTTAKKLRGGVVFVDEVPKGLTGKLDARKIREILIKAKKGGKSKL
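Purified P. pyralis luciferase (10nM final) with 10uM D-luciferin and 10uM ATP (Km levels) in 50mM Tris acetate pH 7.5, 10mM Mg acetate, 0.01% Tween-20, 0.05% BSA; qHTS 6-point titration, ~60 µM downward; luminescence read.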
An asterisk follows results filed as active; ? = inconclusive; · = no result shown; [ ] = another dose, or the depositor's remark. The call rests on the fitted dose curve; in most records, active means well fitted curve in the direction sought with a large enough effect; inconclusive means small, poorly fitted or top-dose-only effect, or another doubt; inactive means no such curve, though single readings can be large; an effect the other way counts as inactive or inconclusive. Potency means the concentration at half of the fitted maximal effect.

SMILES	ELG1 genotox	Rab9 prom act	Luc counter	SMN2 splice enh	NPC1 prom act	FLuc counter
CC1CCc2c(sc3ncnc(SCC(=O)c4ccccc4)c23)C1 (stereo unspecified)	11%	22%	4%	?	13%	-8%
COC(=O)CSc1ccc2c(N)c(C(=O)OC)sc2c1	0%	2%	-4%	?	-2%	19µM*
Cc1cccc(Nc2nnc(SCC(=O)NC3CCCc4ccccc43)s2)c1 (stereo unspecified)	-8%	-2%	3%	-36%	-6%	6µM*
Cc1ccc(C(=O)CSc2nnc(N)s2)c(C)c1	15µM*	2.5µM*	-1%	16µM*	3.2µM*	17µM*
CCCn1nnnc1SCC(=O)c1ccc2c(c1)OCCO2	?	?	-2%	3%	?	12µM*
OC1CCCCC1Sc1nc2ccccc2s1 (stereo unspecified)	?	?	-1%	-8%	?	17µM*
Cc1ccc(NC(=O)c2cncc(Br)c2)nc1	?	?	·	·	3.2µM*	?
O=C(CCNc1ccc(F)cc1)c1cc2ccccc2o1	8%	0%	-5%	1%	-5%	-5%
Cc1cc(C)cc(NC(=O)Cn2cc(S(=O)(=O)NC(C)(C)C)c(S(=O)(=O)NC(C)(C)C)c2)c1	·	·	·	·	·	-1%
CC(OC(=O)/C=C/c1ccc2ccccc2n1)C(=O)NCc1ccccc1 (stereo unspecified)	-3%	-3%	·	·	-6%	9.5µM*
COc1cc(SC)ccc1C(=O)NCCc1ccccc1	?	3.5µM*	-3%	10µM*	3.5µM*	6µM*
COc1cccc(/C=N/NC(=O)c2cnccn2)c1	14%	11%	-8%	17%	16%	12µM*
O=C(c1ccc(CSc2nc3ccncc3n2Cc2ccccc2F)cc1)N1CCCCCC1	·	·	·	-18%	·	24µM*
Cc1ccc(NC(=O)CN2CCSc3ccc(S(=O)(=O)N4CCCC4)cc32)cc1	·	·	·	·	·	1%
COc1cc2oc(-c3ccc(O)cc3)cc(=O)c2c(O)c1OC	?	0%	·	·	24%	19µM*
CC(Oc1cccc(Cl)c1)C(=O)N1CCCN(C)CC1 (stereo unspecified)	3%	11%	·	·	1%	0%
COc1ccc(C(=O)N/C(N)=N/c2nc3ccccc3o2)cc1	3%	20%	-4%	-23%	23%	-8%
CCN=C1NN=C(c2c[nH]c3ccccc23)CS1	?	1.1µM*	-4%	·	3.5µM*	6µM*
CCOC(=O)c1c(C)[nH]c(CCC(=O)Nc2c(Cl)cc(OC)cc2OC)c1C	·	·	·	·	·	-12%
COCCn1c(C)cc(C(=O)COC(=O)CNC(=O)c2ccccc2)c1C	11%	-4%	3%	3%	-2%	?
CCc1ccc(NC(=O)c2cc(C(C)C)on2)cc1	?	0.63µM*	-17%	1.4µM*	0.89µM*	1.9µM*
Nc1ccc(CN2CCOCC2)cc1	6%	0%	0%	-4%	-11%	-7%
O=C(NC(=S)Nc1ccc(Cl)cc1)c1ccccc1	22%	?	·	·	?	11µM*
Cc1c(Cl)cccc1NC(=O)CC(c1ccc(F)cc1)N1Cc2ccccc2C1=O (stereo unspecified)	·	·	·	·	·	-15%
Cc1ccc(Cn2ccc(NC(=O)c3noc4c3CCCCC4)n2)cc1	2%	1%	-2%	-32%	16%	?
SMILES	ELG1 genotox	Rab9 prom act	Luc counter	SMN2 splice enh	NPC1 prom act	FLuc counter
CCc1c(C)nc(SCC(=O)Nc2ccc3c(c2)OCCO3)[nH]c1=O	4%	-7%	0%	·	-1%	?
CC(=O)C1=NN(c2ccc(Cl)cc2)C(c2ccc3c(c2)OCO3)N(C(C)=O)N1C (stereo unspecified)	-14%	-7%	·	·	-6%	0%
CCCCn1c(O)c(N=Nc2ccccc2O)c2ccccc21	4%	20%	·	·	-2%	0%
CC(C)CC(=O)Nc1ccc(C(=O)COC(=O)C2CCC2)cc1	10%	-6%	·	·	-5%	8.5µM*
O=C(COc1ccccc1)NCC(=O)NC1=NCCS1	3%	-2%	-1%	-3%	12%	-7%
Cc1cc(/C=C2/NC(=O)N(c3ccccc3)C2=O)c(C)n1-c1cccnc1	?	1.6µM*	-4%	7.9µM*	2.2µM*	3.4µM*

Source: PubChem
